From PubChem BioAssay
The list is not random: actives were taken first. Their share in the collection is about 2.3%.
ATXN2 expr inh: ATXN2 expression inhibition; HEK-293 ATXN2-luciferase reporter, luminescence, 24 h; Potency, µM (series often up to 57 µM), for inactives: at the highest dose activity change, negative = inhibition, most hits filed as inhibitors; actives 0.72% (n = 360,000); AID 1745845; note: % is set by controls: 0 for no effect and ±100 for the full control effect; nearly all actives have a fitted effect of over 55% in size
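qHTS (up to 57 uM final) was run with 24 h compound exposure of reporter cells at 37 °C. Each well was multiplexed: SteadyGlo luminescence measured ATXN2-luciferase expression after a fluorogenic Gly-Phe-AFC viability readout (25 uM final).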
ATXN viability: reduces viability in counter-screen for ATXN expression inhibitors | S2 cells (HEK-293 line with an ATXN2-luciferase reporter) viability, CellTiter-Fluor protease fluorescence, 24 h | Potency, µM (titrated, usually from 56.7 µM), actives largely listed as cytotoxic | actives 0.49% (n = 400,000) | AID 651635; note: nearly all actives have a fitted effect of over 40% in size
HepG2 tox: counter-screen for TGF-b inhibitors: cytotoxicity in HepG2 cells. HepG2 CAGA-GFP viability, ATP luminescence, 18 h. Potency, µM (doses to about 46.1 µM), for the others: top-dose activity change, negative = cytotoxicity, usual class: cytotoxic. actives 0.76% (n = 410,000). AID 588856
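CellTiter-Glo luminescence gave cytotoxicity after 18 hours at 37 degrees C. The cells were HepG2 CAGA-GFP in 1% FBS DMEM, stimulated with 500 pg/mL TGF-beta after compound addition. %Activity was normalised to no-cell wells (complete cell-killing) and DMSO (no toxicity), and curves were fitted and classified.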
TGFb SMAD3 inh: blocks TGF-b signaling; Potency, µM (titrated, usually from 46.1 µM), inactives show at the top dose activity, negative = inhibition, actives largely listed as inhibitors; HepG2 CAGA-GFP TGF-b/SMAD3 reporter, GFP fluorescence, 18 h; TGF-beta stimulated, 500 pg/mL final; AID 588855; actives 1.2% (n = 410,000); note: % is set by controls: 0 for no effect and ±100 for the full control effect; nearly all actives have a fitted effect of over 65% in size
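Cell-based qHTS in HEPG2 carrying a CAGA-GFP Smad reporter; compounds added before 500 pg/mL final TGF-beta, 18 h incubation at 37 degrees C, GFP fluorescence quantified per cell by imaging cytometry.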
An asterisk follows results filed as active; i = inactive; ? = inconclusive; · = not tested or not shown. Calls come from the whole dose curve; as a rule, active = well fitted curve in the direction sought with a large enough effect; inconclusive = small, poorly fitted or top-dose-only effect, or another doubt; inactive = no such curve, though single readings can be large; an effect the other way counts as inactive or inconclusive. Potency is the fitted concentration of half-maximal effect.

SMILES	ATXN2 expr inh	ATXN viability	HepG2 tox	TGFb SMAD3 inh
CC(=O)c1cccc(-c2csc3ncnc(Sc4nnnn4C)c23)c1	6.31µM*	7.94µM*	-88.9%	6.31µM*
Cc1ccc(/C=N/Nc2ccc(C(=O)O)cc2)s1	0.947µM*	i	-56.8%	-7.2%
C=CCC[C@@H](Cc1ccc(F)cc1)C(=O)OC[C@@H](Cc1c[nH]c2ccccc12)NC(=O)[C@H](CC=C)CC(=O)NCCO	?	28.2µM*	-83.0%	?
C[C@@H](Nc1nc(Cl)nc2nc[nH]c12)c1ccccc1	·	·	-15.6%	-9.6%
COc1cccc(NS(=O)(=O)c2cc(-c3cnc(C4CC4)o3)ccc2C)c1	?	?	-26.8%	2µM*
COc1cc(=O)n2c(c1C(=O)NC(C)c1ccco1)CCN(C(=O)c1ccc3c(c1)OCCO3)CC2 (stereo not drawn)	·	i	·	·
Cc1cc(C)c2c(N)c3cccc(C)c3nc2n1	13.4µM*	·	26.2%	?
CCOC(=O)C1=CN(Cc2cccc(F)c2)S(=O)(=O)NC1c1ccc(F)c(Cl)c1 (stereo not drawn)	?	i	-48.0%	15.8µM*
O=S(=O)(Nc1ccc(-n2cccc2)cc1)c1ccc(Cl)c(Cl)c1	·	i	-102.5%	11.2µM*
Cc1nn2c(NCc3ccccn3)cc(C(C)(C)C)nc2c1-c1ccccc1	-29.1%	?	-57.4%	?
O=C1C2C(c3ccccc3)CC=CC2C(c2ccc(C(F)(F)F)cc2)N1Cc1ccccc1 (stereo not drawn)	·	·	-56.6%	12.6µM*
Oc1ccc(F)c2cccnc12	-6.4%	i	0.6%	?
Cc1cccc(/C=C/C(=O)c2cc(Br)ccc(=O)c2O)c1	11.7%	i	-29.4%	?
COc1ccccc1/C=N/NC(=O)C(=O)Nc1ccccc1OC(F)(F)C(F)F	5.2%	i	8.9%	-2.4%
CCCNC(=O)[C@H]1O[C@H]1C(=O)N[C@H](C(=O)N1CCC[C@@H]1C(=O)OC)C(C)CC (stereo partly drawn)	21.7µM*	·	·	·
C[C@@H]1CCN(C(=O)CC#N)C[C@H]1N(C)c1ncnc2[nH]ccc12	32.8%	·	·	·
Nc1cc(S(=O)(=O)Nc2ccc(Br)cc2)ccc1Cl	1.1%	i	11.2µM*	?
COC(=O)[C@@H](NC(=O)N1CCC(C)CC1)C(C)C	-3.3%	i	0.447µM*	4.1%
Cc1ccc(-c2c(C)n3c4c(=O)n(C)c(=O)n(C)c4nc3n2CCCO)cc1	25.1µM*	28.2µM*	-35.8%	?
COc1ccc(Nc2nc(S(=O)(=O)c3ccc(C)cc3)c(Cl)s2)cc1	?	i	-30.3%	11.2µM*
Cc1ccccc1-c1nc(-c2ccc(NC(=O)c3ccc4c(c3)OCO4)cc2)no1	·	·	-2.7%	?
CCOC(=O)c1ccc(N2C(=O)c3n[nH]c(-c4cccs4)c3C2c2ccc(C(C)C)cc2)cc1 (stereo not drawn)	4.8%	i	0.8%	?
Cc1ccc(Cl)c2sc(N3CCN(C(=O)c4ccco4)CC3)nc12	-22.3%	i	-16.7%	?
N/C(=N\OC(=O)Nc1ccccc1)c1ncc([N+](=O)[O-])s1	?	?	8.91µM*	11.2µM*
CCCCn1c(=O)[nH]c(=O)c2c1nc(CN1C(=O)c3ccccc3S1(=O)=O)n2CCC	4.6%	i	-19.0%	-6.6%
SMILES	ATXN2 expr inh	ATXN viability	HepG2 tox	TGFb SMAD3 inh
O=C(N/N=C/c1cn(Cc2ccccc2)c2ccccc12)c1cccnc1	?	i	-36.5%	2.82µM*
CCOC(=O)Cc1[nH]nc2c1C(C1C=CCCC1)C(C#N)=C(N)O2 (stereo not drawn)	-7.6%	i	20µM*	?
NC(N)=Nc1ccc(/C=C2\C=Cc3ccccc32)cc1	·	·	-106.5%	15.8µM*
COc1cccc(Cn2cnc3c(cnn3C(C)(C)C)c2=O)c1	·	·	-25.2%	-7.6%
Clc1cc2cccnc2c2ccccc12	7.1%	i	12.4%	-1.1%
C(=C\c1ccnc2ccccc12)/c1cccs1	·	·	-30.4%	?
